# The supplement of paper PMC10849652
# Targets with a hit are over-represented here; the source holds about 7,900 in all. About 0.6% of all pairs of compound and target were hits. Unmarked numbers belong to inactive results.
# Compound: c1cn2cc(-c3ccc4cn[nH]c4c3)nc(Nc3ccc(N4CCOCC4)cc3)c2n1 [entospletinib]
# Test: log2 fold change, soluble protein after heating vs DMSO (PISA); higher = thermal stabilisation; K562 cells, 10 uM, 30 min; active = over 0.2 and 3.5 SD of the protein, either way, in both replicates (recomputed)
# How it was run: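 K562 cells (2×10^6 cells/mL) were treated with 10 μM compound for 30 min, and aliquots were heated for 3 min over 48°C-58°C. Pooled aliquots were extracted in PBS with 0.5% NP-40 at 4°C, and the supernatant after 21,000xg for 90 min was measured by TMTpro 16plex LC-MS/MS with channel sums equalised. Reported thermal stability, relative to control samples and from duplicates, is a log2 fold change.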
# Chain of UniProt O95140 (O95140 whole entry, looked up): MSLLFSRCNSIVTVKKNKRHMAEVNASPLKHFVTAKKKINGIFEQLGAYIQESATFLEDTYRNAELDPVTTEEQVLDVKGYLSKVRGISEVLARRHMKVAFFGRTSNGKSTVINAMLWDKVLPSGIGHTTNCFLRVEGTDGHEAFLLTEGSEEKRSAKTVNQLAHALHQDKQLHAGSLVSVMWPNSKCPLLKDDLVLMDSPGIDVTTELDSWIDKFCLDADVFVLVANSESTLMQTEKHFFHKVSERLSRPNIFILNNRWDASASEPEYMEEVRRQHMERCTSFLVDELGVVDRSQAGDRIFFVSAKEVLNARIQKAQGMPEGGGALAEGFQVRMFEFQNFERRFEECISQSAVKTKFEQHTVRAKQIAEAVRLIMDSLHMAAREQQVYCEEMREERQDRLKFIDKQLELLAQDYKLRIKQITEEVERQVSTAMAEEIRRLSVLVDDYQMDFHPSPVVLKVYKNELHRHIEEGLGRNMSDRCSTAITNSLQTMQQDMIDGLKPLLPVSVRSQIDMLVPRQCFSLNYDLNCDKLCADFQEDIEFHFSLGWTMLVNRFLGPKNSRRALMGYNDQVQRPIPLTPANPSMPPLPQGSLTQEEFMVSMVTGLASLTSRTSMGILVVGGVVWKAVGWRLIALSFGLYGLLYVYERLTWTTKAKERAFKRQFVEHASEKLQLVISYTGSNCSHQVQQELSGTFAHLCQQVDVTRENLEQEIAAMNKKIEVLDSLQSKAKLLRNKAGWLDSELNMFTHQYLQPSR
# Chain of UniProt O95232 (O95232 whole entry, looked up): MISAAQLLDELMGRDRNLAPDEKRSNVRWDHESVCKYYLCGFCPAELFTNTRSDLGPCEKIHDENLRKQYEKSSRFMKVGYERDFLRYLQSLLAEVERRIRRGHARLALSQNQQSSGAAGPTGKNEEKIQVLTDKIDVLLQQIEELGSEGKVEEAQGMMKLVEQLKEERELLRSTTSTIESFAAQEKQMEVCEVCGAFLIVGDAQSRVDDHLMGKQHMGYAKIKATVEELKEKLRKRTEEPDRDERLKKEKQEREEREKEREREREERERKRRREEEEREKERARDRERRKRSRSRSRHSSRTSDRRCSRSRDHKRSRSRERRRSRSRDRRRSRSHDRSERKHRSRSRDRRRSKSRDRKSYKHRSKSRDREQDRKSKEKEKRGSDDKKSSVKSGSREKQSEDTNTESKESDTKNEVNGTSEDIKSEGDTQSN
# Chain of UniProt Q16539 (Q16539 whole entry, looked up): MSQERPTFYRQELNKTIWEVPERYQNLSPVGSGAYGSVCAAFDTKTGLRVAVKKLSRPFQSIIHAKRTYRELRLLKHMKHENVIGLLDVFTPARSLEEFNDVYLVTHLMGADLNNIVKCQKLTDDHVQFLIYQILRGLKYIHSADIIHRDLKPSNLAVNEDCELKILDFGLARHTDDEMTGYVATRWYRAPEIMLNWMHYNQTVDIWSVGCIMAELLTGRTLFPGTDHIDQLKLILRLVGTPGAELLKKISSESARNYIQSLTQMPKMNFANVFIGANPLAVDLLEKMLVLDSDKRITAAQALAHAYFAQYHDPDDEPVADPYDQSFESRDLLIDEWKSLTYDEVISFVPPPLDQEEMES
# Chain of UniProt Q14676 (Q14676 whole entry, looked up): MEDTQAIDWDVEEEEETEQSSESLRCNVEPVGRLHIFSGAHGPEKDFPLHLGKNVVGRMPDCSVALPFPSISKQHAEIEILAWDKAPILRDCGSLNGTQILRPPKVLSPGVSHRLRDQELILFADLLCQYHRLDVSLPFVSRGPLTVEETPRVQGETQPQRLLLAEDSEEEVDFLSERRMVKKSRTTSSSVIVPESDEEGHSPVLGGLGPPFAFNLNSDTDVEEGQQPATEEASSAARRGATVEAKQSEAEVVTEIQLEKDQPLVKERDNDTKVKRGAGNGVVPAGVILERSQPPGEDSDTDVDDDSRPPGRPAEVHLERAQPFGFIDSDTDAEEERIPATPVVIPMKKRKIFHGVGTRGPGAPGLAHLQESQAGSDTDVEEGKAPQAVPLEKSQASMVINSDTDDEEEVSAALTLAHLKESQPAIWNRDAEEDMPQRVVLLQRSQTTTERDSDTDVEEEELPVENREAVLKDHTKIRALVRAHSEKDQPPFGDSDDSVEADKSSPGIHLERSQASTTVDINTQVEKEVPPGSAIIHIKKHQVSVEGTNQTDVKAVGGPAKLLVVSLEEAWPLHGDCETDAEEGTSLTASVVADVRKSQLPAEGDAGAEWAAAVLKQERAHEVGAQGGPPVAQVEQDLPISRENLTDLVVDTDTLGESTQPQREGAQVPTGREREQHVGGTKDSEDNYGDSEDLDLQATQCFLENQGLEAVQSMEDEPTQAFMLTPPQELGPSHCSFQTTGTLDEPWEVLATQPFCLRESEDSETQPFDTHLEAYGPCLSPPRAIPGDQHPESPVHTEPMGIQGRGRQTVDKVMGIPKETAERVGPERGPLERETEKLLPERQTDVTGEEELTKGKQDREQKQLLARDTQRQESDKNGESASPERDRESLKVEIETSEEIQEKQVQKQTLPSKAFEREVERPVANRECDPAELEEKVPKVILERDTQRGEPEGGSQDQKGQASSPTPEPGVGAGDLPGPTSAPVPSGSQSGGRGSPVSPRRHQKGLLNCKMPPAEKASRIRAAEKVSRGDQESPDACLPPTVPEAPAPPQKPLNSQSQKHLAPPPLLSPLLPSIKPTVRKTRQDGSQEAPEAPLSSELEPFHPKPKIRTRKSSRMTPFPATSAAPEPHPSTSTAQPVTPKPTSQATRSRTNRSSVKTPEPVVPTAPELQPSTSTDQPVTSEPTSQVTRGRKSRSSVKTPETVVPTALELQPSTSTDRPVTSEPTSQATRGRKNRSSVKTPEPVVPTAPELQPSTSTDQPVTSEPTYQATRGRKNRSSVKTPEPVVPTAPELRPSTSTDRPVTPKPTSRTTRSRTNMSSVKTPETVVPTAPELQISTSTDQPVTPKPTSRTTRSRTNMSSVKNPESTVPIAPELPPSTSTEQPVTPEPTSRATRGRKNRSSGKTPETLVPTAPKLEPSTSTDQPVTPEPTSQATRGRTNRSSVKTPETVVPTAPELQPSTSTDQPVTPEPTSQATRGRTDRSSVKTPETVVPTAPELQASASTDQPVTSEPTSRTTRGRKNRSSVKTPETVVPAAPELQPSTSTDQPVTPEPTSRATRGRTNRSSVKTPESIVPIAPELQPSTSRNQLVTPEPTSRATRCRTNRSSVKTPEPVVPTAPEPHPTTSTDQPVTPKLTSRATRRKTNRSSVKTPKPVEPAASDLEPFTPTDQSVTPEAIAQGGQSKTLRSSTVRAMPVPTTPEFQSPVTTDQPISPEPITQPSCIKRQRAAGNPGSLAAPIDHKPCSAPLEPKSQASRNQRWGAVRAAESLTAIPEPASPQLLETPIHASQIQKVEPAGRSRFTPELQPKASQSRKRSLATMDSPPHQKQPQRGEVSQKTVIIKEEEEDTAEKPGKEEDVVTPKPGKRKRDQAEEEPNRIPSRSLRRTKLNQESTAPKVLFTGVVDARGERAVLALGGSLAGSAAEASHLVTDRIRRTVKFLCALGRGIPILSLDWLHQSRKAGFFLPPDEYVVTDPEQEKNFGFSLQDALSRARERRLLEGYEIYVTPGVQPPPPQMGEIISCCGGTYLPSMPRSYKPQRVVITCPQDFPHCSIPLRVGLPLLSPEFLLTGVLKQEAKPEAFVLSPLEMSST
# Chain of UniProt Q9H3F6 (Q9H3F6 whole entry, looked up): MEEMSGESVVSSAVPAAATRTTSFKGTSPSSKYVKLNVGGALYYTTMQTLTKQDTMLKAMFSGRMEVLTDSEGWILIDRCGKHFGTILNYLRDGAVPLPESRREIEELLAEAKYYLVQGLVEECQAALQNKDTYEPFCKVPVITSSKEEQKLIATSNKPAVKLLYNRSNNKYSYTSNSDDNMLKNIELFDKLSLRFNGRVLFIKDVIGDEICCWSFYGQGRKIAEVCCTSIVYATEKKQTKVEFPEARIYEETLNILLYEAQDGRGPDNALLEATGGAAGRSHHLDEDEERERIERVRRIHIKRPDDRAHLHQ
# Chain of UniProt Q8IW41 (Q8IW41 whole entry, looked up): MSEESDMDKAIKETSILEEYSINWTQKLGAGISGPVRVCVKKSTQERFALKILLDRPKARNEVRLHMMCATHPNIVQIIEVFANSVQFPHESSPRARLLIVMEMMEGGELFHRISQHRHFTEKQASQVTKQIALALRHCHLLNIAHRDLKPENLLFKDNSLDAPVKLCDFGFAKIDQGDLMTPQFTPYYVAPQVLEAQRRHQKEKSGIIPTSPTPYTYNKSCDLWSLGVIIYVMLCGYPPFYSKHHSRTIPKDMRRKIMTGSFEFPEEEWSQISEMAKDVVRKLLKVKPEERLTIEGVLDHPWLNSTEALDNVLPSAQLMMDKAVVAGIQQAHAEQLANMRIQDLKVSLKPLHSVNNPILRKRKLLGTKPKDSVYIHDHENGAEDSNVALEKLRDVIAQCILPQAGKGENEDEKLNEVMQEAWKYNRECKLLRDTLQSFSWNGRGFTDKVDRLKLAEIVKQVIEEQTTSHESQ
# Chain of UniProt P45984 (P45984 whole entry, looked up): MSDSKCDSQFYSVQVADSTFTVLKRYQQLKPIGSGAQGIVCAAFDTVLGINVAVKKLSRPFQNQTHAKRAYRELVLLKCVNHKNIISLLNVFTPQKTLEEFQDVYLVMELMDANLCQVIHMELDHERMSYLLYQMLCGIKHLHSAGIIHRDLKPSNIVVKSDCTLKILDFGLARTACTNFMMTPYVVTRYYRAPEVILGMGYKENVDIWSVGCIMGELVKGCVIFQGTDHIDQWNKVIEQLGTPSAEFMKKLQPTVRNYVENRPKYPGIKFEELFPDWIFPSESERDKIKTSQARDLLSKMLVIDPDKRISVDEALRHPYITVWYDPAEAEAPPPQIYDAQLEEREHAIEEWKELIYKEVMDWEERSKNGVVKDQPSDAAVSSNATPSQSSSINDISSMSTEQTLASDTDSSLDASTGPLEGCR
# Chain of UniProt Q15528 (Q15528 whole entry, looked up): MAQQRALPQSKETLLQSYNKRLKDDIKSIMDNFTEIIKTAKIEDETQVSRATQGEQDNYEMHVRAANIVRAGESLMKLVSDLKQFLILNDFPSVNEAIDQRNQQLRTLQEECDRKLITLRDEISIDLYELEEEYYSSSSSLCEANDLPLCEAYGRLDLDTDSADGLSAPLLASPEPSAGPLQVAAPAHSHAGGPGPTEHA
row,Target,log2 fold change
1,LNPEP (UniProt Q9UIQ6),0.013
2,MAP3K7 (UniProt O43318),0.055
3,KIF3A (UniProt Q9Y496),0.491 (active)
4,ITIH4 (UniProt Q14624),0.124
5,IRF3 (UniProt Q14653),-0.022
6,LEPROT (UniProt O15243),0.029
7,KIF3B (UniProt O15066),0.23
8,ILF3 (UniProt Q12906),-0.086
9,MARK2 (UniProt E9PC69),0.029
10,KHDC4 (UniProt Q7Z7F0),-0.051
11,MIF (UniProt P14174),0.111
12,MAPK14 isoform 2 (UniProt Q16539),-0.032
13,KMT2C isoform 3 (UniProt Q8NEZ4),0.052
14,MAP4 (UniProt E7EVA0),-0.007
15,MED22 (UniProt Q15528),-0.143
16,MEAK7 (UniProt Q6P9B6),-0.06
17,IGFBP2 (UniProt P18065),0.092

row,Target,log2 fold change
1,LUC7L3 (UniProt O95232),-0.005
2,LPIN1 isoform 7 (UniProt Q14693),-0.078
3,MDC1 (UniProt Q14676),-0.054
4,MAPK9 (UniProt P45984),-0.069
5,MFN2 (UniProt O95140),-0.004
6,IRF2BPL (UniProt Q9H1B7),0.001
7,KIF13A (UniProt Q9H1H9),0.066
8,LIAS (UniProt O43766),0.113
9,MAP3K4 isoform 2 (UniProt Q9Y6R4),0.02
10,IK (UniProt Q13123),0.015
11,KIF1B isoform 4 (UniProt O60333),-0.013
12,IRAK4 (UniProt Q9NWZ3),0.096
13,KCTD10 (UniProt Q9H3F6),0.047
14,LAPTM4B (UniProt Q86VI4),0.049
15,MAPRE3 (UniProt Q9UPY8),-0.041
16,KLC2 (UniProt Q9H0B6),0.011
17,MAPKAPK5 (UniProt Q8IW41),-0.03
